Screens from PubChem.
In the library only some 8.2% were active in any assay of this set; here they are far more common.
ELG1 repair inh = inhibitors of ELG1-dependent DNA repair in HEK293T cells. HEK293T ELG1-luciferase reporter, luminescence, 16 h; DNA damage induced by 5-fluorouridine. actives 2.3% (n = 330,000). Potency, µM (titrated, usually from 46.1 µM), without a hit: at the top dose activity change, negative = inhibition, actives largely listed as inhibitors. AID 504467; further: on the % scale 0 is the no-effect control and ±100 the full control effect; nearly all actives have a fitted effect of over 55% in size
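Step one: seed 2,000 cells per well. Step two: pin-transfer compound or DMSO alongside 5-fluorouridine. Step three: incubate 16 hr, 37 °C, 5% CO2. Step four: add ONE-Glo, wait 30 min, read luminescence.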
SW480 rereplic = DNA re-replication induction in SW480 cells; SW480 DNA re-replication, Hoechst DNA content imaging, 48 h; Potency, µM (doses to about 46.1 µM), for inactives: top-dose re-replication activation, hits mostly activators; actives 1.8% (n = 340,000); further: % of control where 0% means no effect; nearly all actives have a fitted effect of over 55% in size
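250 cells/well; 23 nL cpd via pin tool; 48 hr, 37 C, 5% CO2; Hoechst 40 min; imager read of total nuclear intensity, ex 405/em 500-530 nm.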
KB-V1 cytotox = kills drug-selected multidrug resistant KB-V1 cells; actives 3.4% (n = 400,000); AID 1347076; Potency, µM (series often up to 46.1 µM), actives largely listed as cytotoxic; KB-V1 MDR cells viability, CellTiter-Glo, 72 h; further: on the % scale 0 is the no-effect control and ±100 the full control effect; nearly all actives have a fitted effect of over 60% in size
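Luminescent ATP read-out (CellTiter-Glo, 10 min) measures survival of drug-selected KB-V1 MDR cells after 72 h, 37 degrees C compound exposure. Medium: phenol-red-free DMEM, 10% FBS. Values from fitted concentration-response curves.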
KB-3-1 cytotox = kills parental KB-3-1 adenocarcinoma cells; Potency, µM (highest dose often 46.1 µM), usual class: cytotoxic; AID 1347075; actives 1.4% (n = 400,000); KB-3-1 viability, CellTiter-Glo ATP luminescence, 72 h; further: on the % scale 0 is the no-effect control and ±100 the full control effect; nearly all actives have a fitted effect of over 60% in size
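Viability of parental KB-3-1 cells, measured by CellTiter-Glo luminescence, followed a 72 h incubation at 37 °C with pinned compounds in phenol-red-free DMEM containing 10% FBS.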
MCF10A rereplic = DNA re-replication induction in MCF 10a cells; MCF 10A DNA re-replication, Hoechst nuclear intensity, 48 h; Potency, µM (series often up to 46.1 µM), without a hit: at the highest dose activity, positive = re-replication, actives largely listed as activators; actives 2.9% (n = 350,000); further: % of control where 0% means no effect; nearly all actives have a fitted effect of over 50% in size
* = called active by the depositor; i = inactive; u = inconclusive; x = no result shown; ! = not active in a repeat; [ ] = remark or other dose. The call rests on the fitted dose curve; in most records, active means well fitted curve in the direction sought with a large enough effect; inconclusive means small, poorly fitted or top-dose-only effect, or another doubt; inactive means no such curve, though single readings can be large; an effect the other way counts as inactive or inconclusive. Potency means the concentration at half of the fitted maximal effect.

SMILES	ELG1 repair inh	SW480 rereplic	KB-V1 cytotox	KB-3-1 cytotox	MCF10A rereplic
CCOC(=O)C1=C(c2ccccc2)NC(SCC(=O)NC2CCCCC2)=C(C#N)C1c1ccco1 (centres undefined)	18.4µM*	-0.4%	i	i	0.0%
COc1ccccc1-n1c(SCC(=O)N(C)C)nnc1-c1ccco1	x	u	i	u	u
Cn1c(SCC(=O)N2CCN(S(=O)(=O)c3ccc(Cl)cc3)CC2)nc2ccccc21	u	0.7%	i	i	5.7%
N=C(N)SCc1cn(-c2ccccc2)nc1-c1ccc(Br)cc1	5.9%	17.8%	18.4µM*	u	u
C[C@@H]1CN([C@H](C)CO)C(=O)c2cc(C#CC(C)(C)O)cnc2O[C@@H]1CN(C)C(=O)C1CC1	x	x	i	i	x
COC(=O)CSc1nnc(C2COc3ccccc3O2)n1-c1ccccc1 (centres undefined)	-6.0%	22.5%	i	i	20.6µM*
O=C(Nc1ccc(-c2nc3ccccc3o2)c(O)c1)c1cc(-n2cnnc2)ccc1Cl	20.6µM*	u	i	i	u
COc1ccc(CNC(=O)c2c(O)c3cccc4c3n(c2=O)CCC4)cc1	16.6%	-54.1%	14.6µM*	i	-0.4%
NC(=O)C(NN=C(c1ccccc1)c1ccccc1)c1ccccc1 (centres undefined)	x	x	i	i	x
CCN1C(=O)CCN(C2CCCC2)c2nc(Nc3ccc(C(=O)NC4CCN(C)CC4)cc3OC)ncc21	x	17.6%[9.22 µM]	i	9.2µM*	10.3µM*
CCOc1cccc(C(=O)Nc2nc(-c3ccc(S(=O)(=O)N4CCOCC4)cc3)cs2)c1	u	-4.4%	i	i	-0.4%
COc1ccc(S(=O)(=O)Cc2ccc(C(=O)N3CCN(c4cccc(C)c4C)CC3)o2)cc1	16.4µM*	20.6µM*	u	u	u
O=C(Nc1ccc(Cl)cc1)N1CCSC1=NCc1ccccc1	-22.0%	-8.4%	i	i	2.6%
COc1ccc(-c2cc(C(F)(F)F)nc(N3CCN(C)CC3)n2)cc1	u	-2.7%	11.6µM*	u	u
COc1cccc(CNC(=O)Cc2ccc(NC(=O)N3CCCCc4ccccc43)cc2)c1OC	x	x	i	i	x
CC(=O)c1ccc(-c2ccc(C(=O)N(C)Cc3nc4ccccc4c(=O)[nH]3)o2)cc1	-26.2%	-1.0%	i	i	-0.6%
CC1CCN(CC(O)COc2ccc(-c3ccccc3)cc2)CC1 (centres undefined)	-6.4%	u	i	i	u
CCc1cc2ccc(OC)cc2nc1SCC(=O)N1CCN(C(=O)c2ccco2)CC1	20.6µM*	-23.4%	i	i	4.3%
COc1ccc(S(=O)(=O)N(CC(=O)Nc2ccccc2C(=O)N2CCOCC2)c2ccc(F)cc2)cc1	-1.3%	1.0%	16.4µM*	i	10.0%
O=C(Cn1cccn1)N1CCCC(N2CCN(c3ccccc3F)CC2)C1 (centres undefined)	-1.1%	2.5%	i	i	4.6%
O=C(Nc1cccc(-c2nc3ccccc3s2)c1)c1cc(-n2cnnc2)ccc1Cl	u	u	i	u	u
Cc1ccc(CNC(=O)CNS(=O)(=O)c2cccs2)cc1	x	x	i	i	x
CCOC(=O)c1c(CN2CCOCC2)oc2ccc(OC)cc12	-4.0%	-1.0%	16.4µM*	i	1.4%
Cc1cccc(Oc2nccc(C(F)(F)F)c2C(=O)Nc2ccc(F)cc2F)c1	2.8%	-8.3%	i	i	5.4%
CCOC(=O)c1ccc(-n2cccc2/C=C2\NC(=O)NC2=O)cc1	u	18.4µM*	7.31µM*	5.8µM*	7.31µM*
SMILES	ELG1 repair inh	SW480 rereplic	KB-V1 cytotox	KB-3-1 cytotox	MCF10A rereplic
CC(=O)ON(C(C)=O)c1ccc(/C=C2\C=Cc3ccccc32)cc1	x	x	i	i	x
CCOc1ccc(OCC)c(NC(=O)c2nnn(CC(=O)Nc3cc(Cl)ccc3OC)c2N)c1	x	x	i	i	x
COc1ccc(/C=C(\NC(=O)c2cccs2)C(=O)NC(C)(C)C)cc1OC	6.2%	-20.3%	i	i	0.5%
Cc1cc(-c2ccccc2)nc(N(C)NC(=O)c2c(F)cccc2F)c1S(C)(=O)=O	18.4µM*	-2.6%	i	i	-2.3%
COc1ccc(OC)c(NC(=O)CSc2ncc3c(n2)-c2ccccc2N(C)S3(=O)=O)c1	x	x	i	i	x
CN(Cc1cccc2cnccc12)C(=O)c1cc(COc2ccc(F)cc2F)on1	u	-5.5%	u	i	15.6%
CNC[C@H]1Oc2ccc(NC(=O)Cc3cn(C)c4ccccc34)cc2CC(=O)N([C@@H](C)CO)C[C@H]1C	13.7%	-3.2%	i	i	10.0%
CCOCCCNc1nc2cc(OC)c(OC)cc2c2nc(-c3ccccc3)nn12	x	x	u	i	x
O=C(NCc1ccco1)c1ccc2ccccc2n1	-11.4%	-3.7%	i	i	0.3%
CC(=O)N1CCN(c2ccc(NC(=S)NC(=O)c3ccccc3)cc2)CC1	3.8%	-74.1%	3.66µM*	i	u
Cn1c(CN2CCN(c3ccc(Cl)cc3)CC2)nc2ccccc21	u	2.0%	18.4µM*	i	u
CCN(CC)S(=O)(=O)c1ccc2c(c1)N(CC(=O)N1CCN(c3ccccc3F)CC1)C(=O)CO2	x	x	i	i	x
N#C/C(=N\Nc1ccc(Cl)cc1)C(N)=S	9.2µM*	17.9%	i	i	u
CCOc1cc(/C=C2\SC(=Nc3ccc(F)cc3)N(c3ccc(F)cc3)C2=O)ccc1OCC(=O)O	0.5%	x	x	x	x
CCOC(=O)c1c(NC(=O)c2cccs2)sc(CC)c1-c1cccs1	-21.2%	12.4%	18.4µM*	i	u
CCOc1cc(/C=C2\C(=O)N(Cc3ccc(C)cc3)C(C)=C2C(=O)OC)ccc1O	13µM*	u	u	u	u
O=C(NCc1ccccc1)c1ccc(-c2ccc(F)cc2)o1	20.0%	-9.3%	18.4µM*	i	16.4%
COc1ccc(Cn2c(SCC#N)nc3ccc(N4CCOCC4)cc3c2=O)cc1	u	1.5%	i	i	20.6µM*
CCCCCCCCCCCCCCCC(=O)OCC(COC(=O)CCCCCCCCCCCCCCC)OC(=O)CCCCCCCCCCCCCCC	x	2.4%	x	x	5.0%
Cc1[nH]nc(N=CC2=C(O)CC(c3ccco3)CC2=O)c1-c1ccccc1 (centres undefined)	-22.8%	-5.4%	16.4µM*!	i	8.0%
Cc1cccc(C(=O)NC2CC3CCCC(C2)N3S(=O)(=O)c2ccccc2)c1 (centres undefined)	23.1µM*	0.4%	u	i	0.3%
CCOC(=O)C(Cc1ccc(NC(C)=O)cc1)N1C(=O)c2ccccc2C1=O (centres undefined)	u	2.6%	i	i	-8.6%
Cc1cc(C)cc(NC(=O)C(=O)NCCc2sc(-c3cccc(F)c3)nc2C)c1	x	x	i	i	x
